Source: PubChem BioAssay
GPT2 inh: Primary qHTS assay for inhibitors of Glutamate pyruvate transaminase 2 (GPT2). Alanine aminotransferase 2 (Homo sapiens), Q8TD30. Recombinant GPT2, coupled pyruvate oxidase/HRP Amplex Red fluorescence. Potency, µM (doses to about 57.7 µM), inactives show top-dose activity change, negative = inhibition, usual class: inhibitors. hit rate 0.25% among 100,000; further: potency means the concentration at half of the fitted maximal effect; on the % scale 0 is the no-effect control and ±100 the full control effect; nearly all actives have a fitted effect of over 60% in size
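GPT2 10ng/uL, a-KG 250uM, L-Ala 2mM, HEPES pH7.5 + 0.0001% Tween; 30 min RT. Then Amplex mix (PO/HRP/ThPP), 30 min RT dark, fluorescence. AOA 50uM used as positive control.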
FLuc inh: Firefly luciferase inhibition profiling of diverse chemical library using quantitative high-throughput screening | Luciferin 4-monooxygenase (Photinus pyralis), P08659 | purified P. pyralis luciferase, luminescence, biochemical | Potency, µM (top dose mostly 115 µM), most hits filed as inhibitors | hit rate 2.5% among 76,000 | AID 1347043, 2019; further: potency means the concentration at half of the fitted maximal effect; on the % scale 0 is the no-effect control and ±100 the full control effect; nearly all actives have a fitted effect of over 65% in size
Target sequence (P08659 whole entry, looked up): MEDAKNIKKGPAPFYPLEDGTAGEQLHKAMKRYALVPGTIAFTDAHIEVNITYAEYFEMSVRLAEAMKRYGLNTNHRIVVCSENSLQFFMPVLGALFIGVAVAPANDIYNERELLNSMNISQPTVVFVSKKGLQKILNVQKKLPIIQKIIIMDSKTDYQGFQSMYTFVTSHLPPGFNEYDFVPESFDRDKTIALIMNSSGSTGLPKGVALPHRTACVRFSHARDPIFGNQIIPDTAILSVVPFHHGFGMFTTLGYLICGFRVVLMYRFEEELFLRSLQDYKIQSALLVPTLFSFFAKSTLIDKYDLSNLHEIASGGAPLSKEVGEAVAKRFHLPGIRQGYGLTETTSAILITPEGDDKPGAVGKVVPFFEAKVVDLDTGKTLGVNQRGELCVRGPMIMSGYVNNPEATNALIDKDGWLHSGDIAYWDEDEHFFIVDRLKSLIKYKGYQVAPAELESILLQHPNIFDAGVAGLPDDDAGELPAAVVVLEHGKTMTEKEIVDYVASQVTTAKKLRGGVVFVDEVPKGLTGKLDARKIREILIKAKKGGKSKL
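FLuc 10nM, D-luciferin 10uM, ATP 10uM, Mg acetate 10mM, Tris acetate pH 7.5, Tween/BSA; cpd qHTS; enzyme added last; CCD luminescence.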
NIH3T3 tox: Cytotoxic Profiling in NIH 3T3 Cell Line of Diverse Libraries Using Quantitative High-Throughput Screening. NIH 3T3 viability, CellTiter-Glo ATP luminescence, 48-72 h. Potency, µM (doses to about 96.7 µM), inactives show top-dose activity change, negative = cytotoxicity, most hits filed as inhibitors. hit rate 4.3% among 94,000. AID 1345082, 2018; further: potency means the concentration at half of the fitted maximal effect; on the % scale 0 is the no-effect control and ±100 the full control effect; nearly all actives have a fitted effect of over 55% in size
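Luminescent ATP readout (CellTiter-Glo, 10 min RT) after 48 or 72 hr compound exposure of NIH 3T3 cells seeded at 400 cells/well in 1536-well format; quantitative HTS.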
HEK cytotox: Cytotoxic Profiling in HEK 293 Cell Line of Diverse Libraries Using Quantitative High-Throughput Screening. HEK 293 viability, ATP luminescence (CellTiter-Glo), 48-72 h. Potency, µM (highest dose often 115 µM), for inactives: at the highest dose activity change, negative = cytotoxicity, actives largely listed as inhibitors. hit rate 6.6% among 94,000. AID 1345083, 2018; further: potency means the concentration at half of the fitted maximal effect; on the % scale 0 is the no-effect control and ±100 the full control effect; nearly all actives have a fitted effect of over 60% in size
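Cells seeded first (HEK 293, 250 cells/well), then compound added by pintool. Incubation ran 48 or 72 hr at 37 degree Celsius. CellTiter-Glo was added and luminescence imaged after 10 min at room temperature.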
hNpr1 antagonist: Natriuretic polypeptide receptor (hNpr1) antagonism - Primary qHTS; Atrial natriuretic peptide receptor 1 (Homo sapiens), P16066; AID 1347048, 2019; hit rate 1.6% among 76,000; HEK293 hNpr1 GloSensor cGMP, ANP-stimulated luminescence; Potency, µM (titrated, usually from 46.3 µM), for the others: at the top dose activity change, negative = inhibition, usual class: inhibitors; calls by dose curve; further: potency means the concentration at half of the fitted maximal effect; on the % scale 0 is the no-effect control and ±100 the full control effect; nearly all actives have a fitted effect of over 60% in size
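Compound pre-incubated 30 min at room temperature on GloSensor-loaded HEK293 cells stably carrying hNpr1 and the pGS-40F cGMP biosensor. Stimulation uses hNppA at 0.1 nM final; luminescence is taken at baseline and 20 min post-agonist.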
Npr1 antag conf: Natriuretic polypeptide receptor (hNpr1) antagonism - Confirmation | shares compounds with hNpr1 antagonist | HEK293 hNpr1 cGMP GloSensor luminescence, ANP-stimulated | Potency, µM (highest dose often 57.6 µM), without a hit: top-dose activity change, negative = inhibition, usual class: inhibitors | hit rate 76% among 1,400 | AID 1347044, 2019; calls by dose curve; further: potency means the concentration at half of the fitted maximal effect; nearly all actives have a fitted effect of over 70% in size
Npr2 selectivity: Natriuretic polypeptide receptor (hNpr2) antagonism - Subtype selectivity assay; shares compounds with hNpr1 antagonist; HEK293 hNpr2 GloSensor cGMP luminescence, CNP-stimulated; Potency, µM (highest dose often 57.6 µM), inactives show at the highest dose activity change, negative = inhibition, most hits filed as inhibitors; hit rate 67% among 1,400; AID 1347046, 2019; calls by dose curve; further: potency means the concentration at half of the fitted maximal effect; nearly all actives have a fitted effect of over 70% in size
FLuc counter: Natriuretic polypeptide receptor (hNpr1) antagonism - Confirmation firefly luciferase (FLuc) inhibition counterscreen; shares compounds with hNpr1 antagonist; purified FLuc enzyme, luminescence, Km substrate; Potency, µM (top dose mostly 57.6 µM), without a hit: at the highest dose activity change, negative = inhibition, hits mostly inhibitors; hit rate 0.7% among 1,400; AID 1347047, 2019; further: potency means the concentration at half of the fitted maximal effect; 0% is about no effect
GloSensor cGMP: Natriuretic polypeptide receptor (hNpr1) antagonism - Counterscreen GloSensor control cell line | shares compounds with hNpr1 antagonist | HEK293 GloSensor cGMP, SNP-stimulated, luminescence | Potency, µM (top dose mostly 57.6 µM), without a hit: at the top dose activity change, negative = inhibition, actives largely listed as inhibitors | hit rate 69% among 1,400 | AID 1347051, 2019; calls by dose curve; further: potency means the concentration at half of the fitted maximal effect; on the % scale 0 is the no-effect control and ±100 the full control effect; nearly all actives have a fitted effect of over 70% in size
GPT2 conf: Confirmatory qHTS assay for inhibitors of Glutamate pyruvate transaminase 2 (GPT2). shares compounds with GPT2 inh. hit rate 90% among 95. GPT2 enzyme, coupled Amplex Red pyruvate fluorescence. Potency, µM, actives largely listed as inhibitors. AID 1671187, 2021
Numbers without * were called inactive; ! = not active in a repeat; [ ] = remark or other dose. Rows were chosen to be rich in hits. Some 10% of all compounds tested hit in one or more screens of this group. Unless noted, the call rests on the fitted dose curve; in most records, active means well fitted curve in the direction sought with a large enough effect; inconclusive means small, poorly fitted or top-dose-only effect, or another doubt; inactive means no such curve, though single readings can be large; an effect the other way counts as inactive or inconclusive.

For COc1cc2c(cc1Oc1ccccc1)NC(=O)C21CCN(Cc2cccc(O)c2)CC1 the results were GPT2 inh -17%[88.5 µM], FLuc inh inactive, NIH3T3 tox 22µM*, HEK cytotox inconclusive, hNpr1 antagonist inconclusive, Npr1 antag conf 40µM*, Npr2 selectivity inconclusive, FLuc counter 2%[86.2 µM] and GloSensor cGMP 31µM*.
Screening CCC(CC)c1cc([C@H]2CN3CC[C@H]2C[C@@H]3CNS(=O)(=O)c2cccs2)nc(-c2ccncc2)n1 returned GPT2 inh inactive, FLuc inh inactive, NIH3T3 tox 20µM*, HEK cytotox inconclusive, hNpr1 antagonist 14µM*, Npr1 antag conf 22µM*, Npr2 selectivity 11µM*, FLuc counter 5% and GloSensor cGMP -15%.
Screening CCOC(=O)N1CCN(C2CCCN(C(=O)Cc3ccc(C)c(C)c3)C2)CC1 (stereo not given) returned GPT2 inh -19%[11.5 µM], FLuc inh inactive, NIH3T3 tox -13%, HEK cytotox -8% and hNpr1 antagonist 5%.
Screening CC(C)CC(=O)N1[C@H]2CC[C@@H]1c1cnc(-c3ccc(F)cc3)nc1C2 returned GPT2 inh -4%, FLuc inh inactive, NIH3T3 tox inconclusive, HEK cytotox 20µM*, hNpr1 antagonist 13µM*, Npr1 antag conf 24µM*, Npr2 selectivity 24µM*, FLuc counter 3% and GloSensor cGMP 19µM*.
Screening C[C@H]1CCC/C=C/C2C[C@H](O)C[C@H]2[C@H](O)/C=C/C(=O)O1 (stereo not given in full) returned GPT2 inh inactive.
COc1ccccc1NC(=O)N1C[C@@H]2C[C@H](C1)c1ccc(-c3ccccc3C)c(=O)n1C2 was read as GPT2 inh -13%[88.5 µM], FLuc inh inactive, NIH3T3 tox inconclusive, HEK cytotox -7%[172 µM] and hNpr1 antagonist 0%[70.6 µM].
CC(C)NC(=O)NC[C@H]1C[C@@H]2CCN1C[C@@H]2CN(C)Cc1ccccc1 was read as GPT2 inh -10%[88.5 µM], FLuc inh inactive, NIH3T3 tox -21%[174 µM], HEK cytotox -10%[172 µM] and hNpr1 antagonist 3%[70.6 µM].
